Each structure is given as a SMILES string. Records with an inconclusive call do not appear. Entries that show only a call come without a potency. A number with no mark means an inactive call. The source made the active and inactive calls. Unless noted, calls follow the shape of the dose curve; as a rule, active = well fitted cell-killing curve with a large enough effect in the repeat runs (not every such curve was filed as active); inconclusive = weak or mixed curves, or effect the other way; inactive = no such curve, though single readings can be large or run the other way.

Thyrotropin receptor (Homo sapiens), sequence (P16473 whole entry, looked up): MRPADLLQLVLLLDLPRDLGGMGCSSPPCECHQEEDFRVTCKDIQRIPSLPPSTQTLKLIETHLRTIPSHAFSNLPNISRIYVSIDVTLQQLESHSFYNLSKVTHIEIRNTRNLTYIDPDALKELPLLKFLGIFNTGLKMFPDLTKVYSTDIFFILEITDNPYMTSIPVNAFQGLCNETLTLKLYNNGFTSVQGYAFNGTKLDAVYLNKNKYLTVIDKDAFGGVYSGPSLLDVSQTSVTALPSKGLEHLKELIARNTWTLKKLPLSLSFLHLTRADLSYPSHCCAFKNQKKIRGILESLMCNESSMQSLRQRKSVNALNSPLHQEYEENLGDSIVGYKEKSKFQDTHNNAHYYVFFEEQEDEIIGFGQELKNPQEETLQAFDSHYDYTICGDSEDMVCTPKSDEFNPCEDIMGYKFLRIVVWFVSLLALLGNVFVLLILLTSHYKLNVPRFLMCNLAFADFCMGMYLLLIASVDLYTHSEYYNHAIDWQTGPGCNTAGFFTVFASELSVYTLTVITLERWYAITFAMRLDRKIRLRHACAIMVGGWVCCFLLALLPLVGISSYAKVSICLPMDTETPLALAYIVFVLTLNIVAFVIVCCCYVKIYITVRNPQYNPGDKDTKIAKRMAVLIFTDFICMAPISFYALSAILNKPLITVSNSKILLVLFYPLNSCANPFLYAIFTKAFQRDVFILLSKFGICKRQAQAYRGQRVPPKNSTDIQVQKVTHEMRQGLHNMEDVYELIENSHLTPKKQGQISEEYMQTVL

Tested on in one test: not listed separately
The test is described as follows: qHTS assay to identify small molecule antagonists of the estrogen related receptor signaling pathway with the pleiotropic PPARgamma coactivator (PGC) from Tox21 10K library - cell viability counter screen (AID 1224840). Also: nearly all actives have a fitted effect of over 40% in size. Also: potency is read from the fitted curve at half-maximal effect. Particulars: PGC/ERR reporter cells viability, CellTiter-Fluor, 17.5 h; series mostly up to 92.4 µM. The method, boiled down: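 Viability counter screen, PGC/ERR cells: 17.5 h compound exposure at 37 C, CellTiter-Fluor fluorescence endpoint.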
On the technique in general: In qHTS, concentration-response curves come from the screen itself.
Regarding `O=C(CCN1CCC(c2ccccc2)C1)c1ccc2c(c1)OCCO2` (stereo not drawn), the Potency result is “inactive”.

As to `CCN(CC)c1ccc2c(c1)Oc1cc(N(CC)CC)ccc1C21OC(=O)c2ccccc21`, the Potency was 8.41 µM (active).

`N#Cc1nc(Cl)c(Cl)c(Cl)c1Cl`: the Potency was 15.4 µM (active).

Take `CC(C)(C)c1ccc(OC2CCCCC2O)cc1` (stereo not drawn): the Potency entry was “inactive”.

As to `CN[C@H]1CC[C@@H](c2ccc(Cl)c(Cl)c2)c2ccc(S(N)(=O)=O)cc21`, the Potency was 61.1 µM (active).

On to `C=CC(C)(C)O`, for which the Potency entry was “inactive”.

Consider `S=C1NC=NC2N=CNC12` (stereo not drawn), for which the Potency entry was “inactive”.

In the case of `CCSCC`, the Potency result is “inactive”.

`CC(=O)CC(N)=O`: the Potency result is “inactive”.

For `CCCCCCCCOC(=O)c1cc(O)c(O)c(O)c1`, the Potency is 34.4 µM (active).

For `CC(C)=NNC(N)=S`, the Potency entry was “inactive”.

For `O=C(O)CN(CCCN(CC(=O)O)CC(=O)O)CC(=O)O`, the viability change, negative = cytotoxic was -3.45% [at 19 µM].

Regarding `CCOC=C(C(=O)OCC)C(=O)OCC`, the Potency entry was “inactive”.

In the case of `COc1cccc(-c2ccc(/C=C\CN3CCCCCC3)cc2Cl)c1`, the Potency is 54.2 µM (active).

As for `Nc1cc([N+](=O)[O-])cc(Cl)c1O`, the Potency result is “inactive”.

`CC1(C)[C@H]2CC[C@]1(C)C(=O)C2`: the Potency entry was “inactive”.

As to `CCC(O)CO` (stereo not drawn), the Potency entry is “inactive”.

With `c1ccc2cc3c4ccccc4c4ccccc4c3cc2c1`, the Potency result was “inactive”.

For the compound `Cn1ccnc1`, the Potency entry is “inactive”.

As to `Cc1cccc(C)c1C`, the Potency entry was “inactive”.

For the compound `NC(=O)c1ccccc1Cl`, the Potency entry is “inactive”.

Take `C/C=C/C(=O)C1=C(C)C=CCC1(C)C`: the Potency entry was “inactive”.

As for `O=C1C=CC(=O)N1c1cccc(N2C(=O)C=CC2=O)c1`, the Potency was 34.4 µM (active).

Consider `CCC1(C)C(=O)N(Cl)C(=O)N1Cl` (stereo not drawn), for which the Potency result was “inactive”.

With `CC(C)(C)c1cc(CCC(=O)OCCSCCOC(=O)CCc2cc(C(C)(C)C)c(O)c(C(C)(C)C)c2)cc(C(C)(C)C)c1O`, the Potency entry was “inactive”.

Regarding `CCCCCCCCCCCCS(=O)(=O)Cl`, the viability change, negative = cytotoxic is 3.05% [at 19 µM].

For the compound `CCOc1nc(F)cc2nc(S(=O)(=O)Nc3c(Cl)cccc3C(=O)OC)nn12`, the Potency entry is “inactive”.

Take `CC(C)c1ccc2sc3ccccc3c(=O)c2c1`: the Potency result is “inactive”.

Tested on in another test: not listed separately
The test is described as follows: qHTS assay to identify small molecule antagonists of the estrogen related receptor signaling pathway with the pleiotropic PPARgamma coactivator (PGC) from Tox21 10K library (AID 1224841; call rule not given here; also: actives are mostly falling curves and most rising ones were filed inactive; nearly all actives have a fitted effect of over 50% in size; also: potency is read from the fitted curve at half-maximal effect). Particulars: PGC/ERR reporter cell line, ONE-Glo luciferase, 18 h; series mostly up to 92.4 µM. The method, boiled down: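 In the PGC/ERR line, DMSO solutions of test chemicals are pin-delivered to 2,000 cells/well six hours after dispensing. Following eighteen hours' incubation, One-Glo reagent is added and luminescence recorded.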
Regarding `COc1cc(/C=C/C(=O)CC(=O)/C=C/c2ccc(O)c(OC)c2)ccc1O`, the Potency is 19.4 µM (active).

For the compound `CCCCCCCCCCCCCCCCCCNC(=O)OC1CCN(C(=O)OC[C@H](COC(=O)N(Cc2cccc[n+]2CC)C(=O)c2ccccc2OC)OC)CC1`, the Potency is 11.9 µM (active).

Consider `N#Cc1nc(Cl)c(Cl)c(Cl)c1Cl`, for which the Potency was 12.2 µM (active).

Turning to `S=C1NC=NC2N=CNC12` (stereo not drawn), the Potency was 0.486 µM (active).

For `COc1cccc(-c2ccc(/C=C\CN3CCCCCC3)cc2Cl)c1`, the Potency entry is “inactive”.

Turning to `CC1(C)[C@H]2CC[C@]1(C)C(=O)C2`, the Potency result is “inactive”.

In the case of `O[Si](c1ccccc1)(c1ccccc1)c1ccccc1`, the Potency was 68.6 µM (active).

`Oc1cccc2c(O)cccc12`: the Potency is 2.73 µM (active).

Take `Cn1ccnc1`: the Potency result was “inactive”.

Consider `C/C=C/C(=O)C1=C(C)C=CCC1(C)C`, for which the Potency result is “inactive”.

Take `O=C1C=CC(=O)N1c1cccc(N2C(=O)C=CC2=O)c1`: the Potency is 77 µM (active).

As for `COc1cc([C@@H]2c3cc4c(cc3[C@@H](O[C@@H]3O[C@@H]5CO[C@@H](C)O[C@H]5[C@H](O)[C@H]3O)[C@H]3COC(=O)[C@H]23)OCO4)cc(OC)c1O`, the Potency result is “inactive”.

Tested on in a further test: not listed separately
Kind of test: qHTS assay to identify small molecule agonists of the estrogen related receptor signaling pathway with the pleiotropic PPARgamma coactivator (PGC) from Tox21 10K library (AID 1224842; active = well fitted activation curve with a large enough effect in the repeat runs; also: nearly all actives have a fitted effect of over 15% in size). Particulars: PGC/ERR reporter cell line, luciferase ONE-Glo, 18 h; series mostly up to 92.4 µM. The gist of the method: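 PGC/ERR reporter cells (NTP line) were seeded 2,000 per well, rested 6 h at 37 C/5% CO2, then pin-dosed with compounds in DMSO for 18 h at 37 C; luciferase read by One-Glo luminescence after 30 min at room temperature.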
As for `CCCCCCCCCCCCCCCCCCNC(=O)OC1CCN(C(=O)OC[C@H](COC(=O)N(Cc2cccc[n+]2CC)C(=O)c2ccccc2OC)OC)CC1`, the Potency result is “inactive”.

Take `S=C1NC=NC2N=CNC12` (stereo not drawn): the Potency entry was “inactive”.

As for `Cc1cc(C)c(O)c(C(C)(C)C)c1`, the Potency entry was “inactive”.

`O[Si](c1ccccc1)(c1ccccc1)c1ccccc1`: the Potency result is “inactive”.

Regarding `Oc1cccc2c(O)cccc12`, the Potency entry was “inactive”.

As to `Cn1ccnc1`, the Potency result was “inactive”.

Consider `O=C1C=CC(=O)N1c1cccc(N2C(=O)C=CC2=O)c1`, for which the Potency result is “inactive”.

The next test deals with Thyrotropin receptor (Homo sapiens) (UniProt P16473). Kind of test: qHTS assay to identify small molecule agonists of the thyroid stimulating hormone receptor (TSHR) signaling pathway (AID 1224843; calls by dose curve; also: nearly all actives have a fitted effect of over 45% in size; also: potency is read from the fitted curve at half-maximal effect). Particulars: TSHR-HEK293 cells, cAMP HTRF, agonist mode, 30 min; series mostly up to 92.4 µM. The gist of the method:
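Compounds are titrated over 15 concentrations, in triplicate, onto TSHR-HEK293 cells seeded at 800/well. Plates sit 30 min at room temperature before cAMP-d2 and anti-cAMP cryptate are added; signal is read after a further hour.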
In the case of `O=C(CCN1CCC(c2ccccc2)C1)c1ccc2c(c1)OCCO2` (stereo not drawn), the Potency entry is “inactive”.

Take `N#Cc1nc(Cl)c(Cl)c(Cl)c1Cl`: the Potency is 34.4 µM (active).

As to `O=C1OC(O)C(C(Cl)Cl)=C1Cl` (stereo not drawn), the Potency entry was “inactive”.

As to `CC(C)(C)c1ccc(OC2CCCCC2O)cc1` (stereo not drawn), the Potency entry was “inactive”.

In the case of `S=C1NC=NC2N=CNC12` (stereo not drawn), the Potency result is “inactive”.

For the compound `CCCCCCCCOC(=O)c1cc(O)c(O)c(O)c1`, the Potency result was “inactive”.

For the compound `O=C(O)CN(CCCN(CC(=O)O)CC(=O)O)CC(=O)O`, the activation is -0.184% [at 19 µM].

Take `CCOC=C(C(=O)OCC)C(=O)OCC`: the Potency entry was “inactive”.

Consider `CC1(C)[C@H]2CC[C@]1(C)C(=O)C2`, for which the Potency result was “inactive”.

For the compound `O[Si](c1ccccc1)(c1ccccc1)c1ccccc1`, the Potency is 48.6 µM (active).

For the compound `CCC(O)CO` (stereo not drawn), the Potency result was “inactive”.

Consider `Oc1cccc2c(O)cccc12`, for which the Potency entry was “inactive”.

Regarding `c1ccc2cc3c4ccccc4c4ccccc4c3cc2c1`, the Potency result is “inactive”.

For the compound `Cn1ccnc1`, the Potency entry was “inactive”.

For `Cc1cccc(C)c1C`, the Potency result is “inactive”.

Take `C/C=C/C(=O)C1=C(C)C=CCC1(C)C`: the Potency entry was “inactive”.

Turning to `O=C1C=CC(=O)N1c1cccc(N2C(=O)C=CC2=O)c1`, the Potency was 5.45 µM (active).

With `CCC1(C)C(=O)N(Cl)C(=O)N1Cl` (stereo not drawn), the Potency entry is “inactive”.

`CC(C)(C)c1cc(CCC(=O)OCCSCCOC(=O)CCc2cc(C(C)(C)C)c(O)c(C(C)(C)C)c2)cc(C(C)(C)C)c1O`: the Potency entry is “inactive”.

`CCCCCCCCCCCCS(=O)(=O)Cl`: the activation is -1.12% [at 19 µM].

For `CCOc1nc(F)cc2nc(S(=O)(=O)Nc3c(Cl)cccc3C(=O)OC)nn12`, the Potency entry was “inactive”.
